# Bioassay records deposited in PubChem by Broad Institute.
# A selection follows.
# aSyn 5UTR act: Activators via SNCA 5'UTR binding, MLPCN; alpha-synuclein 5'UTR reporter, activators screen; activity score, % (tested at 7.5 µM), hits read low; 7.1% of 300,000 active; in the data active = activity score below about -60%
# * marks the source's active call; other numbers are inactive results.
SMILES,aSyn 5UTR act
O=C1c2ccccc2-c2nc3ccccc3cc21,-114.2*
Nc1ccc2nc(-c3ccccn3)[nH]c2c1,-161.0*
OC(c1cc(-c2ccc(C(F)(F)F)cc2)nc(C(F)(F)F)c1)C1CCCCN1 (stereo unspecified),103.5
Cc1ccc(S(=O)(=O)c2nc(S(C)(=O)=O)sc2N2CCOCC2)cc1,-71.6*
Cc1ccc(NCc2nc3ccccc3n2CCOc2ccccc2)cc1,-136.3*
N/C(=N\OC(=O)COc1cc(Cl)c(Cl)cc1Cl)c1ccncc1,-174.1*
CCC(C)(C)c1ccc2c(c1)C(=O)c1ccccc1C2=O,-71.5*
O=C(Nc1ccc2c(c1)OCO2)Oc1ccccc1,-105.7*
Cc1cccc(C)c1OCC(O)CN(Cc1ccccc1O)C1CCCCC1 (stereo unspecified),61.8
O=C(NC1CCCCC1)c1cc2nc3c(c(C(F)(F)F)n2n1)CCCC3,-136.0*
CN(C)c1ccc2c(c1)OC(N)=C(C#N)C2c1cccc(F)c1 (stereo unspecified),68.0
N#C/C(=C/c1ccc(N2CCCCC2)o1)C(=O)Nc1ccc(Cl)cc1,-152.0*
CS/C(N)=N/C(=S)Nc1cccc(Cl)c1,-142.8*
COC(=O)c1c(-c2ccncc2)csc1NC(=O)c1ccoc1C,-119.9*
O=C(Nc1ccccc1O)c1ccc(Cl)cc1,-254.7*
O=C(c1cc2ccccc2oc1=O)N(Cc1ccc(F)cc1)C1CCS(=O)(=O)C1 (stereo unspecified),-120.6*
O=C(NCC1CCCO1)c1ccc([N+](=O)[O-])o1 (stereo unspecified),-90.0*
Cc1ccc(-n2nc3ccc(NC(=O)C(C)C)cc3n2)cc1,-137.0*
CCc1ccc(C(=O)NNc2ccccc2F)cc1,-83.4*
CC(C)COc1ccc(-c2nnn(CC(=O)N3CCCC3)n2)cc1,-89.4*
O=C(CCCN1CCOCC1)c1ccc2c(c1)OCCO2,-80.7*
CCCC/C=C1\CCc2c([nH]c3ccccc23)C1=O,-75.0*
CCN(CC)C(=O)c1ccc(COc2ccccc2Cl)cc1,-112.0*
CCN(CC)c1ccc(C(=O)OCC(=O)Nc2sccc2C#N)cc1,-176.5*
Cc1nc(N/N=C\c2ccc3c(c2)OCO3)sc1C,-128.5*
SMILES,aSyn 5UTR act
O=C(Nc1ccc2c(c1)OCO2)Nc1ccc(F)cc1F,-137.8*
CC1CCCN(C(=O)c2ccc(-c3ccccc3Cl)o2)C1 (stereo unspecified),-135.9*
CC1CCC/C(=N\NC(=O)Nc2ccccc2)C1 (stereo unspecified),-141.6*
Brc1ccc(/C=N/Nc2nc3ccccc3o2)cc1,-190.6*
O=C(Nc1ccc(N2CCOCC2)c2nonc12)C1CCCC1,-142.0*
CCc1ccc2oc(C(=O)Nc3nonc3C)c(C)c2c1,-137.8*
CCc1ccc(-c2cc(C(=O)N3N=C(C(F)F)CC3(O)C(F)F)c3ccccc3n2)cc1 (stereo unspecified),-67.7*
c1ccc(-n2ncc3c(NCc4cccs4)ncnc32)cc1,-161.6*
CC(/C=N/NC(=O)C(O)c1ccccc1)=C\c1ccccc1 (stereo unspecified),-81.1*
Cc1cccc(NC(=S)N=Nc2c(O)n(C)c3ccc(S(=O)(=O)N4CCOCC4)cc23)c1,83.4
CC(C)[C@@H](CO)NC(=O)c1ccc2c3n(nc2c1)-c1ccc(Cl)cc1CO3,-179.6*
COc1ccc(OCc2cc(C(=O)N3CCCC(CO)C3)no2)c2ccccc12 (stereo unspecified),-102.3*
O=C(NC1CC(=O)c2sccc21)c1ccc(Cl)cc1Cl (stereo unspecified),-86.6*
Cc1cccc(C(=O)O/N=C(\N)c2cccc([N+](=O)[O-])c2)c1,-156.9*
Cc1cc2nc(-c3ccc(SCC(=O)Nc4ccc(S(=O)(=O)NC5CC5)cc4)nc3)[nH]c2cc1C,-115.7*
COc1ccc2c(c1)O[C@H](c1ccc3c(c1)OCO3)[C@@H](O)C2=O,-85.5*
Cn1ccnc1SCC(=O)c1ccc(O)cc1,-65.2*
O=C(Nc1ccc(CN2CCOCC2)cc1)c1ccc(Cl)cc1Cl,-96.4*
Cc1nc(-c2ccc(C(=O)Nc3ccccc3F)cc2)cs1,92.4
CC(C)c1ccc(NC(=O)C2CC3CCC2C3)cc1 (stereo unspecified),-197.0*
Cc1cc(N2CCN(Cc3cn(C)nc3-c3cccc(Cl)c3)CC2)cc(C)n1,71.6
COc1ccccc1NC(=O)Cn1c(CN2CCCCC2)nc2ccccc2c1=O,-63.4*
Cc1ccc(OCCCn2c(=O)sc3ccccc32)cc1,-65.0*
Cc1nn(-c2cccc(C(F)(F)F)c2)c(Cl)c1/C=N/Nc1cccc(C(=O)O)c1,-108.2*
O=C(O)c1ccc(Cn2cnc3scc(-c4ccccc4)c3c2=O)cc1,-142.4*
SMILES,aSyn 5UTR act
CC(C)C1N=C(c2ccc3c(c2)OCO3)CC(c2ccccc2O)N1 (stereo unspecified),-299.7*
CC(C)c1ccc(NC(=O)NN2CCOCC2)cc1,-98.4*
Nc1ccc2nn(-c3ccc(F)cc3)nc2c1,-108.3*
C/C(=N/NC(=O)C(O)(c1ccccc1)c1ccccc1)c1ccc([N+](=O)[O-])o1,-66.1*
N#C/C(=C\c1cccs1)Sc1nc2ccccc2s1,-68.3*
Fc1ccc(OCc2nc(-c3cccs3)no2)cc1,-123.5*
COc1ccc2nc(-c3ccccn3)[nH]c2c1,-80.5*
CC(=C/c1ccccc1)/C=N/NC(=O)c1cnccn1,-190.0*
CCCCCCCC(=O)Oc1ccc(C(=O)Nc2cc(C)on2)cc1,-93.3*
N=c1c2c(n(Cc3ccc(Br)cc3)c3c1CCC3)CCCC2,59.5
COC(=O)c1sccc1-c1ccc(C(=O)Nc2ccccc2)o1,-115.1*
O=C(Nc1ccc2c(c1)OCO2)c1cc(-c2ccccc2Cl)on1,-143.4*
O=C(c1ccc(F)cc1)c1ccc(-c2ccc(F)cc2)nc1,-140.5*
COc1ccc(N2CCN(c3nccs3)CC2)cc1,-153.7*
Cc1ccc(NC(=O)C(=O)NCCCN2CCCC2=O)cc1,-70.9*
COc1cccc(C(=O)/C=C/c2ccc(OCC#N)c(OC)c2)c1,-121.2*
CCCOc1cccc(-c2cc(C(=O)NNC(=S)NCC)c3ccccc3n2)c1,-114.2*
COc1ccc(CN2CCN(Cc3cccn3-c3ncccn3)CC2CCO)c(C)c1C (stereo unspecified),59.8
COCCNC(=O)c1noc2c1CCc1cc(OC)ccc1-2,-98.3*
COc1cc(C(=O)Nc2nc3ccccc3[nH]2)ccc1OC(F)F,-233.3*
O=C(N/N=C/c1ccccc1F)c1cccc2ccccc12,-87.3*
CCn1c(=O)oc2cc(NC(=O)CCl)ccc21,-104.0*
COc1ccc2cc3cc(C(=O)N4CCCC(C)C4)oc3nc2c1 (stereo unspecified),-64.4*
CC(C)=C(NC(=O)c1ccccc1)C(=O)N/N=C/c1ccc(O)cc1,-127.8*
CCOC(=O)c1c(Cc2ccccc2)c[nH]c1C,-74.8*
SMILES,aSyn 5UTR act
O=S(=O)(Nc1ccc2c(c1)OCCO2)c1cccs1,-90.6*
Cc1ccc2c(c1)N=C(c1ccc(Cl)cc1)CO2,-152.0*
CC(=O)Nc1ccccc1C(=O)C(=O)Nc1cccc(Br)c1,-78.8*
Cc1cc(Nc2ccccc2)nc(-c2ccccc2O)n1,-100.7*
COC(=O)c1c(C)[nH]c(C(=O)OCc2ccc(F)cc2)c1C,-189.4*
Cc1ccc(NC2=C/C(=N\S(=O)(=O)c3cccs3)c3ccccc3C2=O)c(C)c1,118.0
O=c1oc2ccccc2cc1-c1csc(NN=C2CCCCC2)n1,-121.5*
c1ccc2c(c1)Cc1cc3ccccc3nc1-2,-102.2*
COc1ccc(C(=O)NNC(=O)c2ccccn2)cc1,79.0
Cc1ccc2nc(-c3ccc(N4C(=O)CC(N5CCC(C(N)=O)CC5)C4=O)cc3)sc2c1 (stereo unspecified),-72.3*
O=C(CNC(=O)c1ccc(Br)cc1)c1ccccc1,-94.2*
COc1cc(OC)cc(C(=O)NCC(=O)Nc2ccc(-c3ccccc3)cc2)c1,-195.2*
CCCCOC(=O)Nc1ccc(C(C)C)cc1,-276.1*
CCOc1ccccc1NC(=O)c1ccc2ccccc2c1,-80.7*
OCc1cc(Br)ccc1OCc1nc2ccccc2s1,-70.3*
CCc1cc2c(=O)c(-c3cscn3)coc2cc1O,-139.1*
